# According to PubChem BioAssay (NCI):
# This is part of a sample that, as a whole, favours compounds with a hit. Of some 83,000 tested, about 20% had one in any assay.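 Results are percent growth after 48 hours of single-concentration exposure. 100 means growth as in untreated cells, lower positive values show inhibition; negative values down to -100 show cell death.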 A number with no mark means an inactive call. The source made the active and inactive calls. Rule for the calls: active = growth percent below 10; inactive = the rest.
# How the values were obtained:
# Assay in all cases: NCI-60 one-dose screen, 48 h (100 = growth as untreated, 0 = no growth, -100 = all killed)
# Conditions in all cases: 10 µM unless noted
# RPMI-8226 leukemia = system: RPMI-8226 leukemia
# OVCAR-8 ovarian = system: OVCAR-8 ovarian
# OVCAR-5 ovarian = system: OVCAR-5 ovarian
# OVCAR-4 ovarian = system: OVCAR-4 ovarian
# SK-OV-3 ovarian = system: SK-OV-3 ovarian
# IGROV1 ovarian = system: IGROV1 ovarian
# OVCAR-3 ovarian = system: OVCAR-3 ovarian
# HS 578T breast = system: HS 578T breast
# NCI/ADR-RES ovarian = system: NCI/ADR-RES ovarian
# T-47D breast = system: T-47D breast
Structure (SMILES),growth (RPMI-8226 leukemia),growth (OVCAR-8 ovarian),growth (OVCAR-5 ovarian),growth (OVCAR-4 ovarian),growth (SK-OV-3 ovarian),growth (IGROV1 ovarian),growth (OVCAR-3 ovarian),growth (HS 578T breast),growth (NCI/ADR-RES ovarian),growth (T-47D breast)
CCOC(=O)C(=Cc1c(-c2ccccc2)[nH]c2ccccc12)C(=O)OCC,-47.8% (active),39.4%,98.3%,49.9%,94.5%,34.7%,38%,59.5%,24.7%,21.1%
CCCCN(CCCC)CC(CN(CC)CC)OC(=O)Nc1ccccc1 (stereo not given),96.7%,106%,76.7%,77.1%,87.4%,57%,108%,113%,82.4%,92.2%
O=C(Nc1ccc(S(=O)(=O)NC2CCCCCC2)cc1)C(c1ccccc1)S(=O)(=O)c1ccc(F)cc1 (stereo not given),-23.1% (active),8.45% (active),5.42% (active),4.28% (active),3.67% (active),9.4% (active),3.59% (active),-2.41% (active),15.1%,8.11% (active)
COc1ccc2[nH]c(-c3ccccc3)c(C=C(C#N)C#N)c2c1,-50.2% (active),48.2%,65.7%,35%,51.2%,49.5%,7.4% (active),40.9%,-4.6% (active),26.4%
Cc1cccc(C)c1NC(=O)CN(CC(C)C)CC(O)COc1ccccc1 (stereo not given),89.2%,105%,99.9%,86.9%,90.1%,94.3%,111%,118%,86.7%,85.3%
COc1ccc(C2=NN(c3ccc(S(N)(=O)=O)cc3)C(c3ccc(Cl)cc3)C2)c(O)c1 (stereo not given),4.28% (active),54.6%,78.3%,50.5%,85.3%,50.1%,58.6%,70.5%,52.5%,33.8%
Cc1cc(NC(=O)CNc2nc(Oc3ccc(F)cc3)nc(-c3ccc(F)cc3)n2)ccc1Cl,96.6%,102%,103%,105%,93.7%,106%,116%,85.8%,101%,91.3%
O=C1CC23OC(C(O)c4ccccc4N12)C1C(c2ccccc2)=NOC13 (stereo not given),28.5%,70.4%,81.2%,89.7%,79.9%,43.6%,56.7%,52.2%,15.8%,52.8%
CCOC(=O)/C=C1\SC(=Nc2ccc(C#N)cc2)N(CCN2C(=O)/C(=C/C(=O)OCC)SC2=Nc2ccc(C#N)cc2)C1=O,-26.8% (active),5.38% (active),84.4%,50.8%,85.4%,23.7%,7.13% (active),63.7%,43.7%,21.1%
CCOC(=O)C1CCN(S(=O)(=O)/N=C2/NC(=O)NC2=C(Cl)Cl)CC1,6.17% (active),21.4%,64%,80%,70.9%,-54.4% (active),-81.2% (active),24.1%,68.6%,55%
Nc1ccccc1NS(=O)(=O)c1ccc(Cl)cc1,95%,108%,95.3%,100%,105%,98.3%,105%,98.6%,97.3%,106%
CCCCCCCCCCCCCC1=NCC[N+]1(CCO)Cc1ccccc1 (stereo not given),-47.2% (active),-83% (active),-15% (active),-28.5% (active),48.8%,-72.6% (active),-86.9% (active),-36.5% (active),-60.1% (active),-72.8% (active)
Cc1ccc(C(=O)O)o1,114%,108%,105%,100%,101%,102%,103%,118%,101%,102%
COc1ccc2cc(/C=C3\N=C(c4cc(OC)c(OC)c(OC)c4)OC3=O)c(OC)nc2c1,104%,98.4%,108%,101%,96.5%,109%,109%,97.2%,105%,96.5%
O=C(CCCC(=O)Nc1ccc(-n2nnc3cc(Cl)c(Cl)cc32)cc1)Nc1ccc(-n2nnc3cc(Cl)c(Cl)cc32)cc1,81.1%,25.5%,87.6%,-5.56% (active),31%,59.8%,56.1%,49.8%,84.5%,36.7%
O=C(CSC(=S)N1CCCCC1)Nc1ccccc1,84.6%,99.4%,106%,109%,106%,103%,107%,106%,102%,81.7%
COc1ccc2oc(=O)cc(-c3c(C#N)c(N)n4nc(N)c(C#N)c4c3C#N)c2c1,110%,111%,96.8%,111%,93.2%,94.4%,91.9%,104%,104%,84.1%
COc1ccc(-c2nnc(N3CCN(C(=O)CN4CCN(c5ccccc5)CC4)CC3)nc2-c2ccc(OC)cc2)cc1,-58.3% (active),42%,78.6%,24.4%,74.4%,34.3%,33.8%,55.4%,42.1%,16.8%
CNC(=O)c1cc(Oc2ccc3c(c2)sc2nc(-c4ccc(NC(C)=O)cc4)cn23)ccn1,60.3%,73%,90%,83.5%,34%,69.2%,75%,43.4%,52.1%,16.9%
COc1ccc(C(=O)c2cc(OC)c(OC)c(OC)c2)cc1OC(=O)CCl,29.7%,7.08% (active),73.7%,54.5%,17.7%,25.7%,0.464% (active),48.9%,10.2%,74.7%
CSc1nc(-c2ccc(F)cc2)c(C#N)c(N2CCOCC2)n1,89.2%,92.9%,89.2%,90.6%,97.3%,92%,98.1%,91.4%,97.5%,79.7%
Nc1n[nH]c2cccc(C#Cc3cccc(NC(=O)c4cc(N5CCOCC5)cc(C(F)(F)F)c4)c3)c12,40.5%,45.5%,42.4%,51.5%,35.1%,9.97% (active),67.3%,40.5%,47%,28.3%
CCCCn1c(=O)c(/C=C/C(=O)/C=C/c2cc3ccccc3n(CCCC)c2=O)cc2ccccc21,-32.1% (active),-0.92% (active),25.9%,28.5%,15.6%,1.5% (active),-15.7% (active),30%,22.8%,20.8%
CCOC(=O)c1c(C)nc2c(c1N)/C(=C/c1cccs1)C(=O)N2c1ccc(OC)cc1,74.5%,20.5%,102%,13.9%,36.6%,45.7%,32.3%,25%,29%,19%
Cc1nccc2c3ccc(OCc4cn(-c5ccc(Br)cc5)nn4)cc3n(CC(C)C)c12,-16.2% (active),40.7%,68.2%,58.8%,43.4%,67.4%,57.8%,59.4%,32.1%,36.9%
Nn1c(SCC(=O)Nc2ccc(Cl)cc2)nnc1-c1cc(F)c(Cl)cc1Cl,76.8%,89.9%,66.5%,85.9%,89.9%,89.9%,84.2%,99.7%,93.5%,67.3%
COc1cc2c(cc1OCCCOc1cc3c(cc1OC)C(=O)N1CC(F)(F)C[C@H]1C=N3)N=C[C@@H]1CC(F)(F)CN1C2=O,-30.7% (active),17.8%,14.2%,35.2%,46.2%,0.757% (active),22.8%,-8.37% (active),76.9%,27.7%
